Laboratory results published in PubChem BioAssay.
Values joined by “and” are separate entries in the source; they are usually repeats but may differ in a detail not shown here. Equal entries are not always repeated. Active and inactive are the calls of the source.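 The calls were made as follows, unless noted: active = compounds whose cell count with miR-34 switched on is under 0.7 times the count with it off; inactive = the rest.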

Assays:
[1] = viability loss with induced miR-34 in A549 – imaging, A549 dox-inducible miR-34, nuclei and caspase counts, primary screen (AID 1347080); details: A549 miR-34 inducible, Hoechst nuclei count, 48 h; also: test concentration not given here
[2] = MELAS cybrid and Rieske KO viability enhancers – cell-based, MELAS cybrids, Rieske KO mouse fibroblasts, CellTiter-Glo, primary screen (AID 1508586;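 active = mean z-score across replicates of 1.96 or higher in either the MELAS or the Rieske mutant cell line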;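 also: test concentration not given here; z relative to plate mean and SD of compound and empty wells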); details: low glucose
[3] = galactose survival enhancers in mitochondrial complex I cybrids – cell-based, galactose medium, ATP luminescence, primary screen (AID 1645843;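 active = z-score of at least 1.8 in each of two replicates, scored against plate mean and spread of sample wells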;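 also: positive z means more ATP and so rescue of galactose-driven cybrid death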); details: complex I mutant cybrid cells, 72 h, stronger effect = higher value
[4] = stronger effect = lower value, cell number ratio, induced over uninduced
[5] = measured here: relative caspase fold change +Dox/-Dox
[6] = measured here: total cells with miR-34 induction, stronger effect = lower value
[7] = measured here: total cells without miR-34 induction
[8] = MELAS cybrid survival, CellTiter-Glo 48 h, stronger effect = higher value
[9] = Rieske KO mouse fibroblast survival, CellTiter-Glo 72 h

Cc1cccc(CN2CCN(c3ncnc4sccc34)CC2=O)c1
fold change [1, 4]: 0.946 (inactive)
fold change [1, 5]: 2.04
cell count [1, 6]: 4670
cell count [1, 7]: 4940
z-score [2, 8]: -0.529 (inactive)
z-score [2, 9]: -0.501
z-score [3]: 2.43 (inactive)

Nc1ncc(Cc2ccccc2)s1
fold change [1, 4]: 0.906 (inactive)
fold change [1, 5]: 0.514
cell count [1, 6]: 8010
cell count [1, 7]: 8850
z-score [2, 8]: -0.355 (inactive)
z-score [2, 9]: -0.511
z-score [3]: -0.26 (inactive)

CC(C)n1cc(-c2cc(C(=O)N(C)Cc3ccncc3)c3ccc(F)cc3n2)cn1
fold change [1, 4]: 0.897 (inactive)
fold change [1, 5]: 1.79
cell count [1, 6]: 8810
cell count [1, 7]: 9830
z-score [2, 8]: -0.679 (inactive)
z-score [2, 9]: 0.655
z-score [3]: -0.46 (inactive)

Cc1nc2cc(C(=O)N(C)Cc3cc(-c4cccnc4)no3)ccc2s1
fold change [1, 4]: 0.86 (inactive)
fold change [1, 5]: 2.36
cell count [1, 6]: 6380
cell count [1, 7]: 7420
z-score [2, 8]: -0.957 (inactive)
z-score [2, 9]: -0.223
z-score [3]: -0.55 (inactive)

O=C(O)c1ccc(-c2ccccc2OC(F)(F)F)o1
fold change [1, 4]: 0.872 (inactive)
fold change [1, 5]: 0.264
cell count [1, 6]: 8780
cell count [1, 7]: 10100
z-score [2, 8]: -0.488 (inactive)
z-score [2, 9]: 0.181
z-score [3]: 0.04 (inactive)

CC(C)C(=O)N1CCC(CNC(=O)c2ccno2)CC1
fold change [1, 4]: 0.927 (inactive)
fold change [1, 5]: 0.833
cell count [1, 6]: 9650
cell count [1, 7]: 10400
z-score [2, 8]: 0.208 (inactive)
z-score [2, 9]: 0.293
z-score [3]: -0.57 (inactive)

CC(C)(O)c1ccccc1CCC(SCC1(CC(=O)O)CC1)c1cccc(C=Cc2ccc3ccc(Cl)cc3n2)c1 (centres undefined)
fold change [1, 4]: 0.925 (inactive) and 0.834 (inactive)
fold change [1, 5]: 1.67 and 2.27
cell count [1, 6]: 8950 and 7950
cell count [1, 7]: 9680 and 9540
z-score [2, 8]: -0.195 (inactive)
z-score [2, 9]: -0.136
z-score [3]: 0.25 (inactive)

Cc1ccc(C(=O)N2CCC(Cc3ccccc3)CC2)cc1
fold change [1, 4]: 0.922 (inactive)
fold change [1, 5]: 1.12
cell count [1, 6]: 7870
cell count [1, 7]: 8540
z-score [2, 8]: -0.903 (inactive)
z-score [2, 9]: 0.658
z-score [3]: -0.71 (inactive)

O=C(Nc1n[nH]c(Cc2ccccc2)n1)N1CCN(c2ncccn2)CC1
fold change [1, 4]: 0.879 (inactive)
fold change [1, 5]: 0.976
cell count [1, 6]: 8590
cell count [1, 7]: 9760
z-score [2, 8]: -0.0698
z-score [2, 9]: 4
z-score [3]: 0.005 (inactive)

O=C(O)c1ccc(-c2ccccc2Cl)o1
fold change [1, 4]: 0.867 (inactive)
fold change [1, 5]: 0.416
cell count [1, 6]: 7840
cell count [1, 7]: 9050
z-score [2, 8]: -0.894 (inactive)
z-score [2, 9]: 0.4
z-score [3]: 0.53 (inactive)

CCn1ccnc1CN(C)C(=O)c1cc(-c2cnc(N)nc2)nc2cc(C)ccc12
fold change [1, 4]: 0.962 (inactive)
fold change [1, 5]: 1.43
cell count [1, 6]: 9170
cell count [1, 7]: 9540
z-score [2, 8]: -0.0965 (inactive)
z-score [2, 9]: 0.497
z-score [3]: 0.64 (inactive)

O=S(=O)(O)CCNC1CCCCC1
fold change [1, 4]: 0.931 (inactive)
fold change [1, 5]: 0.147
cell count [1, 6]: 9490
cell count [1, 7]: 10200
z-score [2, 8]: 0.282 (inactive)
z-score [2, 9]: -0.218
z-score [3]: 0.78 (inactive)

Nc1ccn(C2OC(CO)C(O)C2O)c(=O)n1 (centres undefined)
fold change [1, 4]: 1.14 (inactive) and 0.906 (inactive)
fold change [1, 5]: 0.982 and 0.86
cell count [1, 6]: 2260 and 7940
cell count [1, 7]: 1990 and 8760
z-score [2, 8]: -0.137 (inactive)
z-score [2, 9]: -0.441
z-score [3]: -1.19 (inactive)

CCSCCNc1nccc(-c2cn(C)nc2C)n1
fold change [1, 4]: 0.861 (inactive)
fold change [1, 5]: 2.06
cell count [1, 6]: 8420
cell count [1, 7]: 9770
z-score [2, 8]: -0.242 (inactive)
z-score [2, 9]: 0.458
z-score [3]: -0.585 (inactive)

CS(=O)(=O)Nc1ccc(C(=O)O)cc1
fold change [1, 4]: 0.918 (inactive)
fold change [1, 5]: 0.714
cell count [1, 6]: 8860
cell count [1, 7]: 9650
z-score [2, 8]: 0.13 (inactive)
z-score [2, 9]: -0.244
z-score [3]: 0.365 (inactive)

CC(c1cccc(O)c1)N(C)C (centres undefined)
fold change [1, 4]: 0.895 (inactive)
fold change [1, 5]: 0.805
cell count [1, 6]: 8630
cell count [1, 7]: 9640
z-score [2, 8]: -0.0784 (inactive)
z-score [2, 9]: -0.273
z-score [3]: 0.205 (inactive)

CC1(C)CC(=O)c2c(N)ncnc2C1
fold change [1, 4]: 0.894 (inactive)
fold change [1, 5]: 0.392
cell count [1, 6]: 9160
cell count [1, 7]: 10200
z-score [2, 8]: 0.568 (inactive)
z-score [2, 9]: -0.422
z-score [3]: 0.725 (inactive)

CN(C)C(=O)c1cc(-c2cnc(-c3ccccn3)nc2)nc2cc(F)ccc12
fold change [1, 4]: 0.875 (inactive)
fold change [1, 5]: 1.98
cell count [1, 6]: 8570
cell count [1, 7]: 9790
z-score [2, 8]: -0.444 (inactive)
z-score [2, 9]: -0.334
z-score [3]: -0.41 (inactive)

COc1nc2ccccc2cc1-c1nnc2ccccn12
fold change [1, 4]: 0.94 (inactive)
fold change [1, 5]: 1.24
cell count [1, 6]: 7160
cell count [1, 7]: 7610
z-score [2, 8]: -0.729 (inactive)
z-score [2, 9]: -1.23
z-score [3]: -0.505 (inactive)

CCn1ncc(NC(=O)Cn2cc(-c3ncnc4ccsc34)cn2)n1
fold change [1, 4]: 0.848 (inactive)
fold change [1, 5]: 1.75
cell count [1, 6]: 8160
cell count [1, 7]: 9620
z-score [2, 8]: -0.432 (inactive)
z-score [2, 9]: -0.147
z-score [3]: -0.53 (inactive)

Cc1nn(C)cc1-c1ccnc(N2CCCN(c3ccccc3)CC2)n1
fold change [1, 4]: 0.823 (inactive)
fold change [1, 5]: 0.527
cell count [1, 6]: 5610
cell count [1, 7]: 6820
z-score [2, 8]: -1.06
z-score [2, 9]: 3.98
z-score [3]: 2.46 (active)

Cc1nc(NC(=O)NCc2cccc(C(F)(F)F)c2)nn1C
fold change [1, 4]: 0.922 (inactive)
fold change [1, 5]: 1.12
cell count [1, 6]: 9110
cell count [1, 7]: 9880
z-score [2, 8]: 0.0413 (inactive)
z-score [2, 9]: 1.4
z-score [3]: 0.45 (inactive)

O=c1ccn2c(n1)OC1C(O)C(CO)OC12 (centres undefined)
fold change [1, 4]: 0.869 (inactive)
fold change [1, 5]: 0.596
cell count [1, 6]: 8620
cell count [1, 7]: 9930
z-score [2, 8]: 0.627 (inactive)
z-score [2, 9]: -0.112
z-score [3]: 0.87 (inactive)

O=C(c1cccc(=O)[nH]1)N(Cc1cccnc1)Cc1ccc2c(c1)OCO2
fold change [1, 4]: 0.964 (inactive)
fold change [1, 5]: 1.96
cell count [1, 6]: 9470
cell count [1, 7]: 9830
z-score [2, 8]: -0.318 (inactive)
z-score [2, 9]: 0.234
z-score [3]: -0.17 (inactive)

Cc1cc(NC(=O)Cn2ccc(-c3ncnn3C)n2)n(C2CCCCC2)n1
fold change [1, 4]: 0.953 (inactive)
fold change [1, 5]: 1.19
cell count [1, 6]: 9860
cell count [1, 7]: 10400
z-score [2, 8]: 0.129 (inactive)
z-score [2, 9]: -0.435
z-score [3]: -0.55 (inactive)

Cc1nsc(NC(=O)NC2Cc3ccccc3C2)n1
fold change [1, 4]: 0.755 (inactive)
fold change [1, 5]: 2.05
cell count [1, 6]: 7330
cell count [1, 7]: 9710
z-score [2, 8]: 0.128 (inactive)
z-score [2, 9]: -0.355
z-score [3]: 2.51 (active)

CCc1ccccc1-c1cc(C)nc(N)n1
fold change [1, 4]: 0.887 (inactive)
fold change [1, 5]: 1.81
cell count [1, 6]: 8420
cell count [1, 7]: 9490
z-score [2, 8]: -0.131 (inactive)
z-score [2, 9]: -1.38
z-score [3]: -0.555 (inactive)
